HTT cytoprotect – qHTS Multiplex Assay to Identify Dual Action Probes in a Cell Model of Huntington: Cytoprotection (ATP) | AID 1471, 2008 | actives 0.14% (n = 230,000) | PC12 HTT-Q103 induced, cytoprotection, ATP luminescence, 40 h | Potency, µM (doses to about 56.4 µM), without a hit: cytoprotection (ATP increase), most hits filed as activators; further: potency means the concentration at half of the fitted maximal effect; % of control where 0% means no effect; nearly all actives have a fitted effect of over 45% in size
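Compounds were screened for protection of PC12 cells against cell death after tebufenozide induction (100 nM final) of mutant Huntingtin exon 1 (Q103) fused to GFP.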
GoLoco inh red – qHTS Assay for Inhibitors of RGS12 GoLoco Motif Activity (Red Fluorophore); Guanine nucleotide-binding protein G(i) subunit alpha-1 (Homo sapiens), P63096; Gai1:RGS12 GoLoco peptide FP, rhodamine, 10 min; Potency, µM (top dose mostly 61.6 µM), without a hit: top-dose activity, negative = inhibition, actives largely listed as inhibitors; actives 0.44% (n = 230,000); AID 880, 2007; active means well fitted inhibition curve with a large enough effect, not every such curve was filed as active; inactive means no such curve, though single readings can be large or run the other way; further: potency means the concentration at half of the fitted maximal effect; on the % scale 0 is the no-effect control and ±100 the full control effect; nearly all actives have a fitted effect of over 30% in size
HPGD block – qHTS Assay for Inhibitors of HPGD (15-Hydroxyprostaglandin Dehydrogenase) | 15-hydroxyprostaglandin dehydrogenase [NAD(+)] (Homo sapiens), P15428 | purified HPGD, NADH fluorescence kinetic, PGE2 substrate | Potency, µM, for inactives: at the highest dose activity change, negative = inhibition, usual class: inhibitors | actives 4.3% (n = 150,000) | AID 894, 2007; active means well fitted inhibition curve with a large enough effect, not every such curve was filed as active; inconclusive means small, poorly fitted or top-dose-only effect, or another doubt; inactive means no such curve, though single readings can be large or run the other way; further: potency means the concentration at half of the fitted maximal effect; on the % scale 0 is the no-effect control and ±100 the full control effect
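NADH formation kinetics: reaction with 30 uM PGE2 and 1 mM NAD+ (final), 20 nM enzyme, Tris-HCl pH 8 with Tween 20, after 15 min compound preincubation at room temperature. Fluorescence change, last versus first of five reads.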
ALDH1A1 block – qHTS Assay for Inhibitors of Aldehyde Dehydrogenase 1 (ALDH1A1). Aldehyde dehydrogenase 1A1 (Homo sapiens), P00352. Purified ALDH1A1, NADH fluorescence, propionaldehyde substrate. Potency, µM (top dose mostly 75.3 µM), for the others: at the highest dose activity, negative = inhibition, most hits filed as inhibitors. actives 7.3% (n = 220,000); active means well fitted inhibition curve with a large enough effect, not every such curve was filed as active; inconclusive means small, poorly fitted or top-dose-only effect, or another doubt; inactive means no such curve, though single readings can be large or run the other way;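 further: potency means the concentration at half of the fitted maximal effect; plate controls were no enzyme wells and a reference inhibitor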
Target sequence (P00352 whole entry, looked up): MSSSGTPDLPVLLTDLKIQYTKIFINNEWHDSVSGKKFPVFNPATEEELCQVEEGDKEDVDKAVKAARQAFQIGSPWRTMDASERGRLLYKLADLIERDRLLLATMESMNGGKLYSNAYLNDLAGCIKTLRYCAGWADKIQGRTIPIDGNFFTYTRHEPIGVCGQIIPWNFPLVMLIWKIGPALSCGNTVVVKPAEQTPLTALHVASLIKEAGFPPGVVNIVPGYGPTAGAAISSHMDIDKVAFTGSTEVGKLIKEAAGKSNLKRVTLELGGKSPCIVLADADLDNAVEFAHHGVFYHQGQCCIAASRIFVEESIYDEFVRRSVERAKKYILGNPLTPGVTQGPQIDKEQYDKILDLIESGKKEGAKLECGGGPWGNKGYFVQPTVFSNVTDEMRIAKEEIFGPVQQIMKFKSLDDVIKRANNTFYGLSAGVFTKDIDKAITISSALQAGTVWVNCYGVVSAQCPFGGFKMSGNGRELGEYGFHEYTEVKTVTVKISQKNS
PNC inhibitor – High Content Assay for Compounds that inhibit the Assembly of the Perinucleolar Compartment | actives 3.1% (n = 140,000) | activity change (PNC), negative = inhibition, % at 10 µM | PC3M PTB-GFP, PNC prevalence imaging, 16 h; stronger effect = lower value | AID 2417, 2010;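 active means readout at or below -70, meaning at least 70% loss of cells showing the perinucleolar compartment, a nuclear body marking cancer cells; inconclusive means readout between -30 and a set limit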;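 further: plate controls were DMSO wells for no effect and camptothecin positive control wells for full effect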
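PC3M cells stably expressing PTB-GFP, 750–1000 cells/well, treated 16 h at 37 °C with compound (23 nl of library stock), in duplicate. After paraformaldehyde fixation and Hoechst stain, imaged at 20x; PNC prevalence scored by image analysis.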
HTT aggregate – qHTS Multiplex Assay to Identify Dual Action Probes in a Cell Model of Huntington: Aggregate Formation (GFP); PC12 HttQ103-GFP aggregates, Acumen cytometry, 40 h; Potency, µM (series often up to 46.1 µM), for the others: top-dose activity change, negative = inhibition, most hits filed as inhibitors; actives 1.1% (n = 220,000); further: potency means the concentration at half of the fitted maximal effect; on the % scale 0 is the no-effect control and ±100 the full control effect; nearly all actives have a fitted effect of over 60% in size
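Aggregate formation scored by laser-scanning cytometer (488 excitation, 500–530 emission) in lysed PC12 cells expressing Q103-GFP after 100 nM tebufenozide induction; library tested in dose series, with ATPLite reagent added in the multiplex.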
* = called active by the depositor; u = inconclusive; x = not tested or not shown; [ ] = remark or other dose. Shown are actives, neighbours in structure and some others; about 11% of the full set was active somewhere. Unless noted, the call rests on the fitted dose curve; in most records, active means well fitted curve in the direction sought with a large enough effect; inconclusive means small, poorly fitted or top-dose-only effect, or another doubt; inactive means no such curve, though single readings can be large; an effect the other way counts as inactive or inconclusive.

SMILES | HTT cytoprotect | GoLoco inh red | HPGD block | ALDH1A1 block | PNC inhibitor | HTT aggregate
CC1(C)Cc2ccccc2C(NN=C2CCCC2)=N1 | 5%[10 µM] | 24% | x | 3% | x | 3%[9.22 µM]
COc1cc(C(=O)NNC(=S)Nc2ccc(S(N)(=O)=O)cc2)cc(OC)c1OC | x | -4% | x | 10µM* | x | x
Clc1ccccc1OCc1nn2c(-c3ccncc3)nnc2s1 | -7%[0.074 µM] | -3% | 4µM* | u | 26 | -21%
[O-][N+](=Nc1ccccc1)c1ccccc1 | -7% | 0% | 1% | -6% | x | 1%
Cc1oc(-c2ccccc2)cc1C(=O)Nc1ccc2ccccc2c1 | -2% | -1% | u | 32µM* | -11 | 0%
COC(=O)c1cc(=O)n(Cc2ccc3c(c2)OCO3)c(=Nc2ccc(F)cc2)s1 | -19% | -15% | -5% | u | 6 | 31%
CCN1CCCC1CNC(=O)c1ccc(Cc2nc3ccccc3[nH]2)cc1 (configuration not stated) | x | x | -9% | 0% | x | x
Cc1ccc(S(=O)(=O)NCC(C)NS(=O)(=O)c2ccc(C)cc2)cc1 (configuration not stated) | 10% | -4% | -6% | 0.4µM* | u | -1%
Cc1nnc2sc(-c3csc4c3CCCC4)nn12 | 15% | 13% | u | -10% | 42 | 14%
CCCC1OC23CCCCC2C(C#N)(C(=N)O3)C1(C#N)C#N (configuration not stated) | -13% | 28µM* | u | u | -10 | 10%
Cc1ccc(NC(=O)COC(=O)/C=C/c2cccs2)cc1 | 16%[10 µM] | -10% | 28µM* | 11% | u | 14%
CCN(CC)S(=O)(=O)N1CCC(C(=O)NCc2ccc(C)cc2)CC1 | -28% | -15% | -9% | 4.5µM* | 22 | 6%
CC(=O)CCc1oc2ccc([N+](=O)[O-])cc2c1-c1ccc(C)o1 | -14%[10 µM] | -11% | x | 10µM* | x | -11%[9.22 µM]
Cc1cc(Cl)ccc1Oc1ncnc2onc(C)c12 | -21% | 7% | x | 14% | x | -4%
COC(=O)[C@@]1(Cc2ccc(OC)cc2)[C@H]2c3cc(C(=O)N4CCCC4)n(CCc4ccc(O)c(O)c4)c3C[C@H]2CN1C(=O)c1ccccc1 | 11µM* | -13% | -17% | -6% | x | x
C/C=C/C1=Cc2ccccc2C(C(C(=O)OC)C(=O)OC)N1C(=O)OC (configuration not stated) | 0% | -1% | -2% | 3% | x | x
Cc1csc(SCc2nc3scc(-c4ccccc4)c3c(=O)[nH]2)n1 | -26% | 5% | x | u | x | -20%
O=C(CSc1ccc([N+](=O)[O-])cc1)Nc1cccc(S(=O)(=O)Nc2ccccc2F)c1 | -8%[10 µM] | -10% | x | 5µM* | x | -24%
c1nc2sc3c(c2c2nnnn12)CCCC3 | 6%[1.9 µM] | 4% | u | u | 11 | 10µM*
COc1ccc(C=O)cc1Cn1c(C)cc(C)c(C#N)c1=O | -34% | 5% | x | u | x | -15%
O=C(CSCCO)Nc1ccc(C2CCCCC2)cc1 | -33% | -10% | 4.5µM* | 7.1µM* | -127* | 11%
CC(C)CO[C@H](c1ccc2c(c1)OCO2)[C@H](C)Br | -2%[10 µM] | 8%[14.2 µM] | -9% | -15%[13.5 µM] | x | x
COc1cccc(CN(C(=O)Cn2nnc(-c3ccccc3F)n2)C(C(=O)NC(C)(C)C)c2ccncc2)c1 (configuration not stated) | 16%[10 µM] | -2% | x | 24µM* | x | 4%[9.22 µM]
O=C(/C=C/c1cccs1)Nc1nncs1 | -6%[10 µM] | 5% | x | x | x | 13%[9.22 µM]

High-throughput results (PubChem BioAssay)
